The record followed here is PubChem BioAssay (NCI).

This is part of a sample that, as a whole, favours compounds with a hit. Of some 83,000 tested, about 20% had one in any assay.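 Negative percent growth values reflect cell death: -40 means 40% of the cells present at the start died, and -100 means all died.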 Values without a mark were called inactive. The source made the active and inactive calls. The calls were made as follows: active = growth percent below 10; inactive = the rest.

Common to all, as to experiment: NCI-60 one-dose screen, 48 h (100 = growth as untreated, 0 = no growth, -100 = all killed)
In experiment [1] the test system is HT29 colon. To be noted: 10 µM unless noted.
Experiment [2] deals with SNB-75 CNS. As to conditions: 10 µM unless noted.
In experiment [3] the test system is SNB-19 CNS. As to conditions: 10 µM unless noted.
In experiment [4] the test system is U251 CNS. As to conditions: 10 µM unless noted.
The subject of experiment [5] is PC-3 prostate. To be noted: 10 µM unless noted.
Experiment [6] relates to SK-MEL-5 melanoma. As to conditions: 10 µM unless noted.
In experiment [7] the test system is UACC-62 melanoma. As to conditions: 10 µM unless noted.
Experiment [8] has as its system LOX IMVI melanoma. To be noted: 10 µM.
Experiment [9] deals with SK-MEL-28 melanoma. To be noted: 10 µM unless noted.
In experiment [10] the test system is SK-MEL-2 melanoma. As to conditions: 10 µM unless noted.
The test system of experiment [11] is EKVX NSCLC. To be noted: 10 µM unless noted.
Experiment [12] has as its system SN12C renal. To be noted: 10 µM unless noted.
The subject of experiment [13] is UO-31 renal. To be noted: 10 µM unless noted.
For experiment [14], the system named is TK-10 renal. To be noted: 10 µM unless noted.
In experiment [15] the test system is ACHN renal. As to conditions: 10 µM unless noted.
The subject of experiment [16] is A498 renal. As to conditions: 10 µM unless noted.
For experiment [17], the system named is CCRF-CEM leukemia. To be noted: 10 µM unless noted.
The test system of experiment [18] is MOLT-4 leukemia. As to conditions: 10 µM unless noted.
Experiment [19] concerns CAKI-1 renal. To be noted: 10 µM unless noted.

Regarding `NC(CCl)=NCC12CC3CC(CC(C3)C1)C2`, the growth was -13.6% (active) in [1]; 13.2% in experiment [2]; 22.2% in experiment [3]; 6.8% (active) in [4]; 7.42% (active) in [5]; 5.92% (active) in experiment [6]. The growth in experiment [7] is 32.7%; in experiment [8], -33.6% (active); in [9], 55.3%; in experiment [10] it was -44.6% (active); in [11], -7.97% (active); in [12], 9.41% (active). The growth in [13] is -98.5% (active); in experiment [14], -2.27% (active); in experiment [15], 11.8%; in experiment [16], 33%; in [17], -15.8% (active); in experiment [18], 27.4%.

On to `CC(=O)NCNC(C)=O`, for which the growth in [1] was 111%; in experiment [2], 92.4%; in experiment [3], 107%; in experiment [4], 103%; in experiment [5], 88.9%; in experiment [6], 102%. In addition, the growth was 112% in [7]; 113% in experiment [8]; 107% in experiment [9]; 109% in experiment [12]; 105% in experiment [13]; 115% in [14]. Further, the growth in experiment [15] was 100%; in [19], 102%; in [16], 113%; in experiment [17] it was 93.3%; in [18], 87.9%.

As to `CCOC(=O)c1ccc(NC(=O)Nc2nccs2)cc1`, the growth in experiment [1] is -25.6% (active); in experiment [2], 61.5%; in experiment [3] it was 11.6%; in experiment [4] it was 12.5%; in experiment [5] it was 22.8%; in experiment [6] it was -67.3% (active). The growth in experiment [7] was 31.8%; in [8], 11.9%; in [9] it was 40.9%; in [10] it was -38.4% (active); in [11] it was 55.5%; in [12], 24.7%. For the same molecule, the growth is 14.8% in experiment [13]; 31.6% in [14]; 9.97% (active) in experiment [15]; 22.2% in experiment [19]; 7.68% (active) in experiment [16]; -0.276% (active) in [17]. Moreover, in experiment [18], the growth was -2.7% (active).

For `COC1(OC)C2(Cl)C(Cl)=C(Cl)C1(Cl)C1COCC12` (configuration not stated), the growth in [1] was 99.3%; in [2], 86.3%; in experiment [3], 100%; in experiment [4], 103%; in [5] it was 97.6%; in [6], 102%. Moreover, the growth is 97.4% in [7]; 107% in experiment [8]; 105% in [9]; 89.7% in experiment [10]; 104% in experiment [11]; 99.2% in experiment [12]. Also, the growth in experiment [13] is 91.6%; in [14], 94.7%; in experiment [15] it was 108%; in [19] it was 93.9%; in experiment [16], 87.6%; in [17] it was 103%. Also, the growth in experiment [18] is 102%.

In the case of `CC1CN(CCO)CC(C)O1` (configuration not stated), the growth in experiment [1] is 114%; in [2], 96.5%; in experiment [3] it was 102%; in experiment [4] it was 102%; in [6], 102%; in experiment [9], 104%. Further, the growth in [10] was 133%; in [11], 102%; in experiment [13] it was 90.7%; in [14], 106%; in experiment [15] it was 107%; in [19], 93.5%. Besides, the growth was 114% in [16], 100% in experiment [17] and 105% in [18].

On to `CCCCc1ccc2nc(NC(=O)OC)[nH]c2c1`, for which the growth in experiment [1] is 12.2%; in experiment [2], 65.1%; in experiment [3], 14.7%; in experiment [4], 22.2%; in [5], 22.5%; in experiment [6] it was -49.2% (active). Moreover, the growth in experiment [7] is 41%; in experiment [8], 25.2%; in [9], 58.8%; in experiment [10], 44.4%; in experiment [11] it was 60.3%; in [12], 34.5%. Also, the growth in experiment [13] was 36.1%; in [14], 57.6%; in experiment [15], 39.2%; in experiment [19], 19.5%; in experiment [16], -5.63% (active); in [17] it was -15.5% (active). The growth in experiment [18] is -18.9% (active).

For the molecule `COc1nc(Nc2cccc(C(F)(F)F)c2)nc(OC)n1`, the growth in [1] is 96.1%; in [2], 84.3%; in experiment [3] it was 101%; in [4] it was 89.4%; in [5], 98.7%; in experiment [6] it was 94%. Besides, the growth in experiment [7] was 103%; in [8] it was 107%; in experiment [9], 109%; in experiment [12] it was 102%; in [13], 84.3%; in [14] it was 111%. Further, the growth is 110% in experiment [15]; 103% in [19]; 85.3% in experiment [16]; 95.5% in experiment [17]; 86.4% in experiment [18].

Take `C=CCOc1ccc(Cl)cc1Cl`: the growth was 112% in experiment [1]; 90.3% in experiment [2]; 114% in [3]; 106% in experiment [4]; 88.2% in experiment [5]; 108% in experiment [6]. For the same molecule, the growth in experiment [7] was 92.7%; in experiment [8], 99.6%; in [9], 115%; in experiment [10], 119%; in experiment [11] it was 103%; in experiment [12], 105%. In addition, the growth in experiment [13] was 93.5%; in [14], 113%; in experiment [19] it was 98%; in experiment [18], 52%.

Regarding `CCN(C(C)=O)c1ccc([N+](=O)[O-])cc1`, the growth was 104% in experiment [1]; 108% in [2]; 101% in experiment [3]; 90.8% in experiment [4]; 97.5% in experiment [5]; 96.2% in experiment [6]. In addition, the growth is 97.5% in experiment [7]; 98.6% in [8]; 106% in [9]; 107% in experiment [10]; 105% in [12]; 89.7% in experiment [13]. Besides, the growth is 93% in experiment [14]; 113% in experiment [15]; 102% in experiment [19]; 82.5% in experiment [16]; 98.9% in [17]; 95.6% in experiment [18].

On to `CC(=O)N(C(C)=O)c1ccc(C)cc1`, for which the growth in experiment [1] was 105%; in experiment [2] it was 89.1%; in [3], 93.8%; in experiment [4], 97.6%; in experiment [5], 93.7%; in experiment [6], 95.5%. For the same molecule, the growth in [7] is 91.4%; in [8], 92.1%; in experiment [9] it was 107%; in [10], 106%; in experiment [11], 92.6%; in experiment [12], 96.1%. The growth is 92.4% in experiment [13]; 99.1% in [14]; 112% in [15]; 92.7% in [19]; 119% in [16]; 106% in [17]. In addition, in experiment [18], the growth is 93.9%.

In the case of `CSc1cnc2ccccc2n1`, the growth in experiment [1] was 83.2%; in [2] it was 107%; in [3], 99.5%; in experiment [4], 94.1%; in experiment [5], 89.6%; in [6], 105%. Besides, the growth in experiment [7] is 97.1%; in experiment [8], 96.4%; in experiment [10], 86%; in experiment [11] it was 103%; in experiment [12], 94.4%; in experiment [13], 78.4%. Further, the growth in experiment [14] was 94.1%; in experiment [15], 107%; in experiment [19], 97%; in experiment [16], 105%; in experiment [17], 113%; in [18], 107%.

Take `COc1cc(N)c2ncccc2c1Cl`: the growth was 91.1% in experiment [1]; 99.8% in experiment [2]; 98.8% in experiment [3]; 101% in [4]; 93.3% in experiment [5]; 96.4% in experiment [6]. The growth is 86.7% in experiment [7]; 104% in experiment [8]; 121% in experiment [9]; 96.7% in [10]; 84.3% in experiment [11]; 91.5% in experiment [12]. The growth in [13] was 78.4%; in experiment [14], 93.6%; in [15], 91.2%; in [19], 95.8%; in [16], 97.1%; in experiment [18] it was 93.3%.

Take `N=C(N)c1nn(C2OC(CO)C(O)C2O)c2nc[nH]c(=O)c12` (configuration not stated): the growth in experiment [1] was 11.7%; in [2] it was 9.13% (active); in experiment [3], 5.88% (active); in experiment [4], 16%; in experiment [5], -3.91% (active); in experiment [6] it was -97% (active). Also, the growth in experiment [8] is -27.8% (active); in [9], -53.9% (active); in experiment [10], -23% (active); in [11], -0.273% (active); in [12], 6.98% (active); in experiment [13], 13.1%. Further, the growth in experiment [14] was -9.5% (active); in experiment [15], -5.7% (active); in experiment [19], 1.5% (active); in experiment [16], 15.4%; in [17] it was -0.754% (active); in experiment [18] it was -11.9% (active).

For `O=C1NC(=O)C(c2ccccc2)O1` (configuration not stated), the growth in experiment [1] is 105%; in experiment [2] it was 93.2%; in experiment [3], 109%; in experiment [4], 101%; in [5], 102%; in experiment [6], 104%. Also, the growth was 105% in experiment [7]; 97.4% in [8]; 109% in experiment [9]; 90.1% in experiment [10]; 103% in [12]; 87.6% in [13]. For the same molecule, the growth in experiment [14] was 101%; in experiment [15], 99.2%; in experiment [19], 98%; in experiment [16], 102%; in experiment [17], 101%; in experiment [18], 98.3%.

With `NC(=S)N/N=C/c1ccc(Cl)cc1`, the growth in experiment [1] is 108%; in experiment [2] it was 103%; in experiment [3], 107%; in [4], 99.7%; in experiment [5], 99.6%; in [6], 99.1%. Moreover, the growth in experiment [7] was 109%; in experiment [8] it was 99.1%; in [9] it was 107%; in [12], 128%; in experiment [13] it was 94.8%; in experiment [14], 106%. Besides, the figures for the growth in experiment [15], in experiment [16] and in [18] were 108%, 99.5% and 88.4%, respectively.

Regarding `CCCC(=O)c1cccs1`, the growth in [1] was 98%; in experiment [2] it was 88.5%; in experiment [3] it was 101%; in [4] it was 110%; in [5], 89.2%; in experiment [6], 105%. Further, the growth in experiment [7] was 95.1%; in experiment [8], 95.9%; in experiment [9] it was 107%; in experiment [10] it was 115%; in experiment [12] it was 95.6%; in experiment [13], 98%. Also, the growth is 101% in experiment [14]; 103% in experiment [15]; 99.7% in [19]; 61% in experiment [16]; 102% in [17]; 100% in [18].
